High-throughput results (PubChem)
Rows were chosen to be rich in hits. Some 7.6% of all compounds tested hit in one or more screens of this group.
Cy5 interf NS3h – counter-screen for HCV NS3 helicase inhibitors: fluorescence interference; Cy5-dT15 DNA with NS3h; actives lie on both sides; signal over control mean, under 1 quenches; fluorescence interference ratio at 100 µM; 16,000 compounds, 6% hits; AID 720488;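 active means compound fluorescence over control fluorescence at most 0.8, a quencher, or at least a set upper limit, an enhancer; inactive means ratio between 0.8 and the set upper limit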
HCV NS3h FP – hepatitis C NS3 helicase inhibition, primary screen; AID 687043; NS3h Cy5-dT15 DNA binding, fluorescence polarization; inhibition, % at 100 µM; 16,000 compounds, 1.6% hits;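 active means inhibition above the average over every tested compound plus 3 SD, cut at about 40% in these data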
Active calls of the source: *.

SMILES	Cy5 interf NS3h	HCV NS3h FP
C=CCN1C(=O)/C(=C\c2cc(Br)c(OCc3ccc(F)cc3)c(OC)c2)SC1=S	1.2	-9
CCc1ccccc1NC(=O)C1CC(=O)N(c2ccc(C)cc2)C1 (stereo not drawn)	1	4
Brc1ccc(C=Nc2ccc(Oc3ccccc3)cc2)s1	0.94	16
O=C(OCc1ccccc1)Sc1nnc(-c2ccc(Br)cc2)o1	0.78*	14
O=C(Nc1ccccc1C(=O)Nc1ccccn1)c1ccc([N+](=O)[O-])cc1	0.75*	-45
CCN1C(=O)/C(=C\c2ccc(N(C)C)cc2)SC1=S	1.2*	11
O=C(COc1cccc2ccccc12)NCc1ccccn1	0.91	1
C/C(=N/N=C1\NC(=O)C(CC(=O)Nc2ccccc2C)S1)c1ccc(F)cc1 (stereo not drawn)	1	2
CC1=NN(C(=O)c2cccnc2)C(C)(O)C1(C)C (stereo not drawn)	0.65*	-2
COc1ccc(NC(=O)c2c(NC(=O)C(Cl)(Cl)Cl)sc3c2CCC3)cc1	0.6*	27
CCOC(=O)c1ccc(N2NC(=O)/C(=C/c3cccc(I)c3)C2=O)cc1	0.79*	20
CCOc1ccc(C=C2C(=O)NC(=O)NC2=O)cc1OCC	1.1	18
COc1ccc(Cl)cc1NC(=O)NS(=O)(=O)c1ccc(C)cc1	0.98	-3
O=C(Nc1cc(C(F)(F)F)ccc1Cl)C(c1ccccc1)c1ccccc1	0.77*	25
O=C1/C(=C\c2ccc(I)cc2)SC(=S)N1c1cccc(Cl)c1	1.1	8
COc1cc(/C=C2\C(=O)NC(=O)N(c3cc(C)cc(C)c3)C2=O)cc(OC)c1O	1.1	8
O=C(COc1ccc(Cl)cc1)Nc1ccc(I)cc1Cl	1.2*	-1
COc1ccc(-n2cnc3cc(Nc4nnc(C)c5ccccc45)ccc32)cc1	0.74*	5
Cc1ccc(C(=O)/C=C2\C(=O)Nc3ccccc32)cc1	0.95	15
O=C(CSc1nnc(-c2ccc(Br)cc2)o1)NCc1ccccc1	1	9
NC(=O)CN1C(=O)/C(=C2\SC(=S)N(Cc3ccccc3)C2=O)c2ccccc21	0.8*	7
Cc1cc(/C=C2\C(=O)NC(=O)N(c3cccc(F)c3)C2=O)c(C)n1C	1.1	7
Cc1cccc(C)c1NC(=O)C1CC(=O)N(c2ccc(Br)cc2)C1 (stereo not drawn)	0.95	3
COc1ccc(O)c(-c2cc(-c3ccccc3C)[nH]n2)c1	0.9	26
COc1ccc(C2c3c(-c4ccccc4)n[nH]c3C(=O)N2c2ccccc2)cc1 (stereo not drawn)	0.97	4
SMILES	Cy5 interf NS3h	HCV NS3h FP
COc1ccccc1OCCOc1ccc(/C=N\N2C(=O)CSC2=S)cc1	1.1	6
CCOc1cc(C2C3=C(CC(C)(C)CC3=O)OC3=C2C(=O)CC(C)(C)C3)cc(Br)c1O	0.99	6
O=C(CSc1ccc(Cl)cc1Cl)Nc1cc(Cl)ccc1Cl	0.99	11
CN(C)c1ccc(NC(=O)c2ccc(Cl)c([N+](=O)[O-])c2)cc1	0.32*	44*
CN=C(NOCc1ccccc1)c1nonc1N	0.92	-6
COc1ccc(NC(=O)c2cccc(Cl)c2)cc1Cl	0.7*	22
O=C(Nc1ccc(Cl)cc1)Nc1nnc(-c2cccc(F)c2)s1	0.99	2
O=C1C(=O)N(c2cccc(Cl)c2)C(c2ccccc2F)C1=C(O)c1ccccc1 (stereo not drawn)	0.95	-2
COc1cc(OC)cc(C(=O)O/N=C(/c2ccncc2)c2ccc([N+](=O)[O-])cc2)c1	0.61*	12
Cc1cc(C)nc(N=C(N)Nc2ccccc2O)n1	0.98	-12
CCCC(=O)Nc1cccc(NC(=O)c2ccc(-c3cccc(Cl)c3C)o2)c1	0.95	15
Cc1ccc(-c2n[nH]c3c2C(c2cccc([N+](=O)[O-])c2)N(c2ccc(F)cc2)C3=O)cc1 (stereo not drawn)	1.1	8
C=CCN(CP(C)(=O)OC(C)C)C(C)=O (stereo not drawn)	1	-10
O=C1/C(=C/c2ccc(F)cc2)SC(=S)N1C1CCS(=O)(=O)C1 (stereo not drawn)	1	11
COc1cc(/C=C2/C(=O)N(c3ccccc3)N=C2C)cc(I)c1O	0.69*	17
O=C(NC(=S)Nc1ccc(Cc2ccncc2)cc1)c1ccccc1	0.93	36
Cc1ccccc1C(=O)Nc1ccc(-c2cnc(-c3ccc(NC(=O)c4ccccc4C)cc3)nc2)cc1	0.75*	18
O=C(NCCCNc1ccc([N+](=O)[O-])cc1Cl)c1cccc(Br)c1	0.98	11
CC(NC(=O)C(O)CN1CCOCC1)C1COc2ccccc2O1 (stereo not drawn)	1.1	4
Cc1ccc(S(=O)(=O)NC(=NC(Cc2ccccc2)C(=O)O)c2ccccc2)cc1 (stereo not drawn)	0.74*	20
Cc1ccc(S(=O)(=O)N=C2C=C(Cl)C(=O)C(Br)=C2)cc1	0.61*	34
NC(=O)COc1ccc(/C=N\NS(=O)(=O)c2ccccc2)cc1	1.1	2
COc1ccccc1NC(=O)/C(=C/c1cccc([N+](=O)[O-])c1)NC(=O)c1ccccc1	0.94	2
CC(=O)c1cccc(N2C(=O)C3C4C=CC(C4=C(C)C)C3C2=O)c1 (stereo not drawn)	1.1	-1
Cc1ccc(OCC(=O)Nc2nc(-c3ccccc3)cs2)c(C)c1	1	10
SMILES	Cy5 interf NS3h	HCV NS3h FP
CC(C)(C)n1c(O)c(N=Nc2ccc(Br)cc2)c(=O)[nH]c1=O	0.94	8
COc1cc(/C=C2/SC(=S)NC2=O)ccc1OC(=O)c1cccc(Br)c1	0.76*	16
COc1ccc(-n2c(O)c(C=Nc3ccc(Cl)cc3)c(=O)[nH]c2=O)cc1	0.78*	7
Oc1ccccc1/C=N\N=C/c1ccccc1O	1	-4
CCOC(=O)Nc1n[nH]c(NC(=O)OCC)c1[N+](=O)[O-]	0.66*	12
Cc1cccc(C(=O)Nc2nc3ccc(Br)cc3s2)c1	1.1	7
O=C(NCC1CCCO1)C(=O)Nc1ccc(F)cc1 (stereo not drawn)	1	2
Cc1ccc(N2C(=O)NC(=O)/C(=C\c3ccc(Cl)cc3)C2=O)cc1	1	14
CCOc1ccc(/C=C2\C(=O)NC(=S)N(c3ccc(Br)cc3)C2=O)cc1Cl	1	5
C=CCN1C(=O)C(Cc2ccc(Br)cc2)S/C1=N/N=C\c1cccs1 (stereo not drawn)	0.98	11
